In experiment [1] the test system is Human papillomavirus type 1a protein E7 (residues 44-93). Nature of the experiment: HPV1a E7 fragment binders on microarrays, primary screen, biochemical, small-molecule microarray, residues 44-93, 635 nm fluorescence (AID 1108).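 Further: E7 fragment applied at 1 µg/mL in TBST for 1 h at 4 C; score combines spot fluorescence with its signal to noise ratio.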 The note with it: small-molecule microarray binding, fluorescence 635 nm; higher = more signal.
Experiment [2] can be described thus: modulators of HCV replicon luciferase signal, primary screen, HCV replication inhibitor project, Huh7 cells, luciferase reporter (AID 1109).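 Further: huh7 hepatoma cells harbouring a luciferase neomycin HCV replicon reporter; luciferase luminescence as measure of HCV replicon replication; test concentration not given here.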 To be noted: 48 h, higher = more signal.
Experiment [3] deals with Left-right determination factor 2 (Homo sapiens) (UniProt O00292). Nature of the experiment: LEFTY2 binders on small-molecule microarrays, primary screen, biochemical, small-molecule microarray, 635 nm fluorescence scan (AID 1110). To be noted: LEFTY2 binding, higher = more signal.
Chain of Left-right determination factor 2 (Homo sapiens) (O00292 whole entry, looked up): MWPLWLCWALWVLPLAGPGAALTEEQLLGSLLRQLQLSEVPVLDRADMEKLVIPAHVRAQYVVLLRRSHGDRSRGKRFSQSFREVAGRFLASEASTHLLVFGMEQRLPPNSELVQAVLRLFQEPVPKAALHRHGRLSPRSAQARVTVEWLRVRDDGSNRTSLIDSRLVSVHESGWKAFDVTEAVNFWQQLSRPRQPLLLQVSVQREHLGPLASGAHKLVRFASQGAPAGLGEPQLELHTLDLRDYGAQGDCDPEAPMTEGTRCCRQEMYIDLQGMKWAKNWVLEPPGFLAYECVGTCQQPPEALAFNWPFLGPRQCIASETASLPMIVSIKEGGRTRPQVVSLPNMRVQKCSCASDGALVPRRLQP
Experiment [4] concerns the target Calmodulin-1 (Homo sapiens) (UniProt P0DP23). Nature of the experiment: CALM1 binders on microarrays, EGTA buffer, profiling panel, biochemical, small-molecule microarray, Cy5-labelled CALM1 (AID 1111).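 Further: labelled calmodulin applied in Tris saline Tween buffer holding calcium plus EGTA and DTT.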 The note with it: Cy5-CALM1 binding fluorescence, higher = more signal.
For experiment [5] the target is unchanged. Nature of the experiment: calcium-bound CALM1 binders on microarrays, profiling panel, artefact control for SMM control-protein annotation, biochemical, small-molecule microarray, Cy5-labelled CALM1, plus calcium (AID 1112).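 Further: score merges spot fluorescence with signal to noise from triplicate slides.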 To be noted: Cy5-CALM1 binding fluorescence, higher = more signal.
The nature of experiment [6]: small-molecule microarray binders of probe aWnt5a, primary screen, biochemical, biotinylated probe, 635/667 nm fluorescence (AID 1113).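 Further: score merges 667 nm fluorescence intensity with signal-to-noise per printed feature.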 To be noted: higher = more signal.
Experiment [7] in a line: small-molecule microarray binders of probe aShh, primary screen, biochemical, biotinylated probe, 635/667 nm fluorescence (AID 1114).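 Further: probe is biotin-labelled aShh protein from a stem cell growth factor screen; measures binding of labelled protein to compounds printed on the slide; score merges feature fluorescence at 667 nm with signal-to-noise.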 The note with it: higher = more signal.
Experiment [8] can be described thus: small-molecule microarray binders of probe aNog, primary screen, biochemical, biotinylated probe, 635/667 nm fluorescence (AID 1115).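 Further: probe is biotinylated aNog protein used at 0.15 µg/mL for 1 h at 4 C; z-score combines 667 nm fluorescence of each spot with its signal to noise.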 To be noted: higher = more signal.
In experiment [9] the target is Torsin-1A-interacting protein 1 (Homo sapiens) (UniProt Q5JTV8). Put plainly: LAP1 binders from COS7 cell lysate, primary screen, small-molecule microarray, 635/667 nm fluorescence (AID 1116). To be noted: COS7-hLAP1 lysate binding, 635 nm fluorescence, higher = more signal.
Chain of Torsin-1A-interacting protein 1 (Homo sapiens) (Q5JTV8 whole entry, looked up): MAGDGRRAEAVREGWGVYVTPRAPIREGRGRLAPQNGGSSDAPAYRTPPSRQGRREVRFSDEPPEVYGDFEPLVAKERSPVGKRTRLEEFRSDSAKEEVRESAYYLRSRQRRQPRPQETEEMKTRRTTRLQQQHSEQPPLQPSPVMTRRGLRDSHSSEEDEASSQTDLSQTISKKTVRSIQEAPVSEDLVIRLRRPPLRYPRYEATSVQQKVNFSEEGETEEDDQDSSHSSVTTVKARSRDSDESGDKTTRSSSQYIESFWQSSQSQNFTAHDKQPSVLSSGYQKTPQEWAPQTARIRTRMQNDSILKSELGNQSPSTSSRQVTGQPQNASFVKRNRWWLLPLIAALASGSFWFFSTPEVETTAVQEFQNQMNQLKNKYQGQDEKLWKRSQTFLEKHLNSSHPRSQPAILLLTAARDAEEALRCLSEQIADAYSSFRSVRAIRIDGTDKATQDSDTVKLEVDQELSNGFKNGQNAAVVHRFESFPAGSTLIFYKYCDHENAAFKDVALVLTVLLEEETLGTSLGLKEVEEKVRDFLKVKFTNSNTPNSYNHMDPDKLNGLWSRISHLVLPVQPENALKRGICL
The target of experiment [10] is Alpha-bungarotoxin (Bungarus multicinctus) (UniProt P60615). Put plainly: alpha-bungarotoxin binders on microarray, profiling panel, artefact control for SMM control protein annotation, biochemical, small-molecule microarray, Alexa647 label, 635/667 nm fluorescence (AID 1117). The note with it: alpha-BTX-A647 binding fluorescence, higher = more signal.
Chain of Alpha-bungarotoxin (Bungarus multicinctus) (P60615 whole entry, looked up): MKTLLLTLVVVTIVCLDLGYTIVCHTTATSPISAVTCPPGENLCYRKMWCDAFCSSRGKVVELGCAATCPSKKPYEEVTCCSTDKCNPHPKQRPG
The target in another experiment is Albumin (Bos taurus) (UniProt P02769). Nature of the experiment: bovine serum albumin binders on microarray, profiling panel, artefact control for SMM control protein annotation, biochemical, small-molecule microarray, Alexa647 label, 635/667 nm fluorescence (AID 1118).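 Further: score merges 667 nm emission intensity and signal-to-noise per printed compound spot.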 The note with it: BSA-A647 binding, fluorescence 635 nm, higher = more signal.
Chain of Albumin (Bos taurus) (P02769 whole entry, looked up): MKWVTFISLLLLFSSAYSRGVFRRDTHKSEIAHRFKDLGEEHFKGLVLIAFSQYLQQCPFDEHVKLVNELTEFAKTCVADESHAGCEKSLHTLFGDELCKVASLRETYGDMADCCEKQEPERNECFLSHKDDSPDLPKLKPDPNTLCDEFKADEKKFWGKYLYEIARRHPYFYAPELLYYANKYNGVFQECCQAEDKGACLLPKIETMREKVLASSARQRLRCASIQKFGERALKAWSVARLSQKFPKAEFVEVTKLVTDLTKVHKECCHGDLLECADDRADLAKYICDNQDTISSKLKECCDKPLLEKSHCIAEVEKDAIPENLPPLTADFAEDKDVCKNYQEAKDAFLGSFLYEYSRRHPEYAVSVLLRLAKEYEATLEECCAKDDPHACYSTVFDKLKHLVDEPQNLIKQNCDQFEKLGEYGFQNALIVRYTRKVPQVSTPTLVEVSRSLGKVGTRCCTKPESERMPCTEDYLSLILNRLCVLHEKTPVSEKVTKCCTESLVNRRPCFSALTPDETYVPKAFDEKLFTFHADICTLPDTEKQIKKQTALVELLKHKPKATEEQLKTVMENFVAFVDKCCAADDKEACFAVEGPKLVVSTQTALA
A short description of experiment [11]: small-molecule microarray binders of probe aXIP, primary screen, biochemical, NeuroSMM set, 635/667 nm fluorescence (AID 1119).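 Further: probe is the protein aXip251-270 applied at 1 µg/mL to compound-printed slides; binding of probe to printed compounds measured as 667 nm fluorescence plus signal to noise.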 The note with it: higher = more signal, called active from +8 up or from −8 down.
Experiment [12] is described as follows: small-molecule binders of probe aNOTCH3, primary screen, biochemical, small-molecule microarray, 635/667 nm fluorescence (AID 1120).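 Further: probe is a biotin-tagged antibody raised against NOTCH3 rather than NOTCH3 protein; score merges spot fluorescence near 667 nm with spot signal to noise.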 The note with it: higher = more signal.
Experiment [13] in a line: small-molecule binders of probe aNOTCH2, primary screen, biochemical, small-molecule microarray, 635/667 nm fluorescence (AID 1121).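 Further: score merges feature fluorescence read at 667 nm with its signal to noise.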 The note with it: higher = more signal.
Experiment [14] deals with Carbonic anhydrase 2 (Homo sapiens) (UniProt P00918). Put plainly: CAII small-molecule binders, profiling panel, biochemical, small-molecule microarray, Alexa647-labelled CAII (AID 1122). The note with it: CAII-A647 binding fluorescence, higher = more signal.
The nature of experiment [15]: COS7 lysate on small-molecule microarray, probe aHis, 635 nm (AID 1123).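 Further: z-score combines 667nm fluorescence intensity with signal-to-noise per printed compound spot.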 To be noted: COS7 cell lysate, fluorescence, higher = more signal.
Experiment [16] in a line: compound binding in COS7 lysate, probe aLAP1, primary screen, cell lysate, small-molecule microarray (AID 1124).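 Further: lysate comes from COS7 cells expressing LAP1 and is applied at 0.3 µg/mL; score merges spot fluorescence near 667 nm with signal-to-noise over triplicate slides.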 The note with it: probe aLAP1, fluorescence, higher = more signal.
The test system of the next experiment is Sam68 (KHDRBS1). Nature of the experiment: Sam68 small-molecule binders, primary screen, biochemical, small-molecule microarray, 635 nm fluorescence (AID 1125).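 Further: score merges 667 nm channel intensity with signal to noise over triplicate slides.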 To be noted: small-molecule microarray binding, higher = more signal.
The subject of experiment [17] is Chordin-like protein 2 (CHRDL2). Nature of the experiment: CHRDL2 small-molecule binders, primary screen, biochemical, small-molecule microarray, 635 nm fluorescence (AID 1126).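 Further: printed compound slides probed with Chrdl2 protein at 4 µg/mL for 1 h at 4 C; score merges 667 nm emission intensity with signal to noise over three replicate slides.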 The note with it: small-molecule microarray binding, fluorescence 635 nm; higher = more signal.
Experiment [18] addresses Concanavalin-A (Canavalia ensiformis) (UniProt P02866). Nature of the experiment: ConA small-molecule binders, primary screen, artefact control for SMM control protein annotation, biochemical, small-molecule microarray, Alexa647 label, 635 nm (AID 1127).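 Further: z combines 667 nm emission intensity with signal-to-noise across three replicate slides.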 The note with it: ConA-A647 binding fluorescence, higher = more signal.

Activity calls are given as the source filed them.

Chain of Concanavalin-A (Canavalia ensiformis) (P02866 whole entry, looked up): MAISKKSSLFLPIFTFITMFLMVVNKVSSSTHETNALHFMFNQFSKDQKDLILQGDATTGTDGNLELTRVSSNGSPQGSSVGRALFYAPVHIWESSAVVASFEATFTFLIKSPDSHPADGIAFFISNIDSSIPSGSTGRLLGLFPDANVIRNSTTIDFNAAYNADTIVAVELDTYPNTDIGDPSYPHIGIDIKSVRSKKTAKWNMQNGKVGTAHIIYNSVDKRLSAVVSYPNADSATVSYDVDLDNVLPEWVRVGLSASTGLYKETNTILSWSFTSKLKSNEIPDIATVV

As for `C=CCC(OC(C)=O)[C@@H]1[C@@H](N(Cc2ccc(-c3cccc(C(F)(F)F)c3)o2)C(=O)Cc2ccc(OC)cc2)c2cc(OCCCO)ccc2N1C(=O)c1ccc2ccccc2c1` (stereo not given in full), the composite z-score is -0.759 in experiment [1]; -0.394 in experiment [3]; -0.477 in experiment [4]; -0.506 in [5]; -0.124 in [6]; -0.214 in experiment [7]. Further, the composite z-score in experiment [8] is -0.261; in experiment [9], -0.157; in experiment [10], -0.0185; with Albumin (Bos taurus), 0.268; in experiment [12], 0.0423; in [13] it was -0.131. Also, the composite z-score in experiment [14] was 0.228; in experiment [15], 1.14; in experiment [16], -0.0744; in the experiment on Sam68 (KHDRBS1), -0.651; in [17], -0.0916; in [18] it was -0.471. In experiment [2], this compound had a z-score of 0.613. Moreover, in [11], the composite Z-score is -0.616 (inactive).

For `O=C(NCCN1CCOCC1)[C@@H]1c2ccccc2C(=O)N(Cc2cc(C(F)(F)F)cc(C(F)(F)F)c2)[C@H]1c1ccc(CO)cc1`, the composite z-score was 1.35 in experiment [1]; -0.775 in experiment [3]; -0.253 in experiment [4]; -0.198 in experiment [5]; -0.0161 in [6]; 0.123 in experiment [7]. For the same compound, the composite z-score was 0.0763 in experiment [8]; -0.729 in experiment [9]; 2.1 in experiment [10]; -0.32 in the experiment with Albumin (Bos taurus); -0.292 in experiment [12]; -0.101 in [13]. Further, the composite z-score was 0.699 in experiment [14]; 1.61 in experiment [15]; 0.501 in experiment [16]; 0.687 with Sam68 (KHDRBS1); -1.67 in experiment [17]; 0.412 in experiment [18]. In experiment [2], the z-score was -1.16. For the same compound, the composite Z-score in [11] was -0.253 (inactive).

On to `CC(c1ccccc1)C(O)C1C=CC2C(=O)N(C)C(=O)C2N1NC(=O)OC(C)(C)C` (stereo not given), for which the composite z-score is 0.664 in experiment [1]; -0.0606 in experiment [3]; 2.55 in experiment [4]; 0.265 in experiment [5]; 0.0377 in experiment [6]; -0.273 in [7]. Also, the composite z-score in [8] was 1.54; in experiment [9], 2.11; in [10], 1.29; with Albumin (Bos taurus), 0.974; in experiment [12], 0.148; in experiment [13] it was -0.0159. Further, the composite z-score is 0.695 in experiment [14]; 2.53 in experiment [15]; 0.857 in experiment [16]; 1.3 with Sam68 (KHDRBS1); -0.338 in [17]; 1.12 in experiment [18]. Also, the z-score in experiment [2] turned out to be 0.658. Besides, the composite Z-score in experiment [11] was 0.741 (inactive).

For `CN1C(=O)C2C=CC(C(O)c3c(F)cccc3Cl)N(NC(=O)OC(C)(C)C)C2C1=O` (stereo not given), the composite z-score in experiment [1] is 1.3; in [3], -0.0662; in [4], 2.03; in experiment [5] it was 0.498; in experiment [6], 0.0718; in experiment [7] it was -0.167. The composite z-score in experiment [8] is 1.46; in [9], 2.03; in experiment [10], 1.35; with Albumin (Bos taurus), 0.972; in [12] it was -0.0362; in experiment [13] it was 0.109. The composite z-score in experiment [14] was 0.572; in experiment [15], 2.75; in experiment [16], 0.67; in the experiment on Sam68 (KHDRBS1), 1.22; in [17], -0.729; in [18] it was 0.918. Also, the z-score in [2] was -0.28. The composite Z-score in experiment [11] was 2.18 (inactive).

Take `COc1cc2c(cc1OC)CN(C(=O)[C@H]1[C@@H]3C(=O)O[C@@H](c4ccccc4)[C@@H](c4ccccc4)N3[C@@H](c3ccccc3OCCO)[C@]13C(=O)Nc1ccc(C#CCCO)cc13)CC2`: the composite z-score was 1.37 in experiment [1]; 0.61 in [3]; 0.234 in experiment [4]; -0.114 in experiment [5]; 0.0136 in [6]; -0.138 in experiment [7]. Moreover, the composite z-score in experiment [8] is 0.194; in [9] it was 0.532; in experiment [10], 0.862; with Albumin (Bos taurus), 0.766; in experiment [12] it was 0.0268; in [13] it was -0.118. Further, the composite z-score in experiment [14] is 0.383; in [15], 0.935; in experiment [16], -0.0376; with Sam68 (KHDRBS1) it was 1.33; in experiment [17] it was 0.579; in [18], 1.11. Also, the z-score in experiment [2] was -1.79. For the same compound, the composite Z-score in experiment [11] is 0.397 (inactive).

These data come from PubChem BioAssay.
